Screening results deposited in PubChem by National Center for Advancing Translational Sciences (NCATS).
Hits are enriched below; roughly 8% of the tested compounds scored in any of these assays.
SW480 rerep: induces DNA re-replication in SW480 colon adenocarcinoma cells. SW480 DNA re-replication, Hoechst DNA content imaging, 48 h. Potency, µM (doses to about 46.1 µM), most hits filed as activators. 1.8% of 340,000 active. AID 624297; note: nearly all actives have a fitted effect of over 55% in size
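Cells (250 per well) received 23 nL compound or DMSO by pin tool and were kept 48 hr at 37 C, 5% CO2. Nuclei were then stained with Hoechst for 40 min and scanned for DNA content.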
HT1080NT lethal: kills 2HG-producing HT-1080-NT fibrosarcoma cells; HT-1080-NT fibrosarcoma viability, CellTiter-Glo ATP luminescence, 48 h; Potency, µM (doses to about 46.1 µM), most hits filed as cytotoxic; 1.6% of 360,000 active;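 note: NT is the 2HG producing partner of a matched IDH1 knockdown line; nearly all actives have a fitted effect of over 55% in size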
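Luminescent CellTiter-Glo readout after 48 hours of compound exposure at 37 degrees C defined viability of HT-1080-NT cells. Activity was normalized to DMSO wells and cell-free media wells; concentration-response curves were fitted and assigned curve classes.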
MCF10A rerep: induces DNA re-replication in MCF 10a normal breast cells. MCF 10A DNA re-replication, Hoechst nuclear intensity, 48 h. Potency, µM (series often up to 46.1 µM), hits mostly activators. 2.9% of 350,000 active; note: nearly all actives have a fitted effect of over 50% in size
HT1080 IDH1KD tx: kills HT-1080 cells with IDH1 knockdown; Potency, µM (highest dose often 46.1 µM), usual class: cytotoxic; 2% of 360,000 active; HT-1080 IDH1 knockdown viability, ATP luminescence, 48 h
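HT-1080-IDH1KD cells (IDH1 knocked down), 750/well in RPMI with 5% FBS, treated with compound 48 h at 37 degrees C. Viability by CellTiter-Glo luminescence, normalised to DMSO and no-cell wells; concentration-response curves classed.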
KB-3-1 cytotox: kills parental KB-3-1 adenocarcinoma cells | KB-3-1 viability, CellTiter-Glo ATP luminescence, 72 h | Potency, µM (titrated, usually from 46.1 µM), actives largely listed as cytotoxic | 1.4% of 400,000 active; note: nearly all actives have a fitted effect of over 60% in size
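Cells are dispensed, compounds pinned in, plates held at 37 °C for 72 h, then CellTiter-Glo is added and luminescence read after 10 minutes. Cell line: parental KB-3-1 in phenol-red-free DMEM, 10% FBS.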
KB-V1 cytotox: kills drug-selected multidrug resistant KB-V1 cells | KB-V1 MDR cells viability, CellTiter-Glo, 72 h | Potency, µM (titrated, usually from 46.1 µM), most hits filed as cytotoxic | 3.4% of 400,000 active | AID 1347076; note: nearly all actives have a fitted effect of over 60% in size
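Cytotoxicity via CellTiter-Glo luminescence after 72 h compound exposure at 37 degrees C. Cells: drug-selected KB-V1 line, DMEM phenol-red free plus 10% FBS. Compounds tested at multiple concentrations; normalized data fitted to concentration-effect curves.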
Numbers stand for hits; [ ] = dose if it differs, or a comment. Calls come from the whole dose curve; as a rule, active = well fitted curve in the direction sought with a large enough effect; inconclusive = small, poorly fitted or top-dose-only effect, or another doubt; inactive = no such curve, though single readings can be large; an effect the other way counts as inactive or inconclusive.

`COC(=O)c1ccc(C(=O)NC2CCCc3c2cnn3-c2cc(F)cc(F)c2)nc1` (stereo unspecified) gave SW480 rerep 6.51µM, HT1080NT lethal inconclusive, MCF10A rerep 2.91µM, HT1080 IDH1KD tx 16.4µM, KB-3-1 cytotox inconclusive and KB-V1 cytotox 10.3µM.
COc1ccc(/C=C2\CCn3c2nc2ccccc2c3=O)cc1OC was read as SW480 rerep inactive, HT1080NT lethal inactive, MCF10A rerep inactive, HT1080 IDH1KD tx inactive, KB-3-1 cytotox inactive and KB-V1 cytotox inactive.
O=C(NCc1cccc(F)c1)c1cccc2c1C(=O)c1ccc(N3CCC(Cc4ccccc4)CC3)cc1S2(=O)=O was read as SW480 rerep inactive, HT1080NT lethal inactive, MCF10A rerep 11.6µM, HT1080 IDH1KD tx inactive, KB-3-1 cytotox inactive and KB-V1 cytotox inactive.
CC(C)(C)c1ccc(S(=O)(=O)Nc2ccccn2)cc1 was read as SW480 rerep inactive, HT1080NT lethal inactive, MCF10A rerep inactive, HT1080 IDH1KD tx inactive, KB-3-1 cytotox inactive and KB-V1 cytotox inactive.
Cn1c(=O)n(Cc2ccccc2)c(=O)c2c1nc(NCC1CCCO1)n2Cc1ccccc1 (stereo unspecified) was read as SW480 rerep inactive, HT1080NT lethal inactive, MCF10A rerep inactive, HT1080 IDH1KD tx inconclusive, KB-3-1 cytotox inactive and KB-V1 cytotox inactive.
For O=C(c1cccs1)n1nc(-c2ccccc2)nc1NCc1ccc(F)cc1 the results were SW480 rerep inactive, HT1080NT lethal inactive, MCF10A rerep inactive, HT1080 IDH1KD tx inactive, KB-3-1 cytotox inconclusive and KB-V1 cytotox 13µM.
For COc1ccccc1NC(=O)CC(c1ccc(OC(C)C)cc1)c1ccccc1OC (stereo unspecified) the results were SW480 rerep inconclusive, HT1080NT lethal inactive, MCF10A rerep inconclusive, HT1080 IDH1KD tx inactive, KB-3-1 cytotox inactive and KB-V1 cytotox 4.6µM.
`Cc1ccc(N(Cc2ccccc2)C(=O)c2ccc(F)c(S(=O)(=O)N3CCOCC3)c2)cc1` gave SW480 rerep inactive, HT1080NT lethal inactive, MCF10A rerep inactive, HT1080 IDH1KD tx inactive, KB-3-1 cytotox inconclusive and KB-V1 cytotox 3.66µM.
Screening Cc1cc(Br)ccc1NC(=O)CN(C)C(=O)CNC(=O)Cc1ccccc1 returned SW480 rerep inactive, HT1080NT lethal inactive, MCF10A rerep inactive, HT1080 IDH1KD tx inactive, KB-3-1 cytotox inactive and KB-V1 cytotox inactive.
Cc1c2cnccc2c(C)c2c1oc1ccccc12 was read as SW480 rerep inconclusive, HT1080NT lethal inactive, MCF10A rerep inconclusive, HT1080 IDH1KD tx inactive, KB-3-1 cytotox inconclusive and KB-V1 cytotox 12µM.
`c1ccc2c3c([nH]c2c1)CCCC3` gave KB-3-1 cytotox inactive and KB-V1 cytotox inactive.
`CCN(CC(=O)Nc1ccc2c(c1)OCCO2)C(=O)/C=C/c1cccc(OC)c1OC` gave SW480 rerep inactive, HT1080NT lethal inactive, MCF10A rerep inactive, HT1080 IDH1KD tx inactive, KB-3-1 cytotox inactive and KB-V1 cytotox inactive.
COc1cc2c(=O)n(CCC(=O)NCC3CCCO3)c(=O)n(CC(=O)Nc3ccccc3C)c2cc1OC (stereo unspecified) was read as SW480 rerep inactive, HT1080NT lethal inactive, MCF10A rerep inconclusive, HT1080 IDH1KD tx inactive, KB-3-1 cytotox inactive and KB-V1 cytotox inactive.
`O=c1c2cn[nH]c2nc(SCc2ccccc2F)n1-c1ccc(Br)cc1` gave SW480 rerep inconclusive, HT1080NT lethal inactive, MCF10A rerep 18µM, HT1080 IDH1KD tx 18µM, KB-3-1 cytotox inactive and KB-V1 cytotox inactive.
`COc1ccc(-c2nnc(SCC(=O)Nc3ccccc3OC)o2)cc1` gave SW480 rerep inconclusive, HT1080NT lethal inconclusive, MCF10A rerep inactive, HT1080 IDH1KD tx inconclusive, KB-3-1 cytotox inactive and KB-V1 cytotox inactive.
`c1ccc(CN2CCN(CCOCCOc3ccc4c(c3)CCC4)CC2)cc1` gave SW480 rerep inconclusive, HT1080NT lethal 16µM, MCF10A rerep inconclusive, HT1080 IDH1KD tx inconclusive, KB-3-1 cytotox inconclusive and KB-V1 cytotox inconclusive.
COCCNC(=O)C1(C)CCN(Cc2noc(-c3c(C)noc3C)n2)C1 (stereo unspecified) was read as HT1080NT lethal inconclusive, HT1080 IDH1KD tx inactive, KB-3-1 cytotox inactive and KB-V1 cytotox inactive.
`COc1ccc(CNCC(O)(c2ccccc2)c2ccc(F)cc2)cc1` (stereo unspecified) gave SW480 rerep inconclusive, HT1080NT lethal inactive, MCF10A rerep inactive, HT1080 IDH1KD tx inconclusive, KB-3-1 cytotox inactive and KB-V1 cytotox inactive.
For CCCc1cc(CN2CCOCC2)c(O)c(CN2CCOCC2)c1O the results were SW480 rerep inconclusive, HT1080NT lethal inactive, MCF10A rerep 14.6µM, HT1080 IDH1KD tx inconclusive, KB-3-1 cytotox inactive and KB-V1 cytotox inconclusive.
CC(=O)c1cccc(NC(=O)c2cc(-c3ccncc3)nc3ccccc23)c1 was read as SW480 rerep inconclusive, HT1080NT lethal inactive[9.24 µM], MCF10A rerep inactive, HT1080 IDH1KD tx inactive, KB-3-1 cytotox inactive and KB-V1 cytotox inconclusive.
Screening CCn1c(=N)n(CC(O)COc2ccc(C)cc2)c2ccccc21 (stereo unspecified) returned SW480 rerep inconclusive, HT1080NT lethal inconclusive, MCF10A rerep inactive, HT1080 IDH1KD tx inconclusive, KB-3-1 cytotox inactive and KB-V1 cytotox inactive.
CCOC(=O)[C@]12CCCC=C1N(CCC1=CCCCC1)C(=O)[C@H](CC(=O)NCC13CC4CC(CC(C4)C1)C3)C2 was read as HT1080NT lethal inconclusive, HT1080 IDH1KD tx inconclusive, KB-3-1 cytotox inconclusive and KB-V1 cytotox 18µM.
`COc1ccc(-n2c(CCC(=O)O)ccc2-c2ccccc2)cc1` gave SW480 rerep inactive, HT1080NT lethal inactive, MCF10A rerep inactive, HT1080 IDH1KD tx inactive, KB-3-1 cytotox inactive and KB-V1 cytotox inactive.
Screening Cc1cccc(NC(=S)N2CCn3cccc3C2c2cccnc2)c1 (stereo unspecified) returned SW480 rerep inactive, HT1080NT lethal inactive, MCF10A rerep inactive, HT1080 IDH1KD tx inactive, KB-3-1 cytotox inactive and KB-V1 cytotox 16.4µM.
Screening O=C(Nc1ccc(Br)cn1)c1cccc(-c2cc3ccccc3oc2=O)c1 returned SW480 rerep inconclusive, HT1080NT lethal inconclusive, MCF10A rerep 18µM, HT1080 IDH1KD tx 23µM, KB-3-1 cytotox inconclusive and KB-V1 cytotox inactive.
For COc1ccc2nc(NC(=O)C3CCN(S(=O)(=O)c4cccc5nsnc45)CC3)sc2c1 the results were SW480 rerep inactive, HT1080NT lethal inactive, MCF10A rerep inconclusive, HT1080 IDH1KD tx inconclusive, KB-3-1 cytotox inconclusive and KB-V1 cytotox 1.64µM.
COc1ccc(CN(C(=O)CSc2nnc(-c3ccc(F)cc3)o2)c2ccc(F)cc2)cc1 was read as SW480 rerep inactive, HT1080NT lethal inactive, MCF10A rerep inactive, HT1080 IDH1KD tx inactive, KB-3-1 cytotox inactive and KB-V1 cytotox 20.6µM.
COc1ccc(CCNC(=O)COC(=O)Cn2cnc3ccccc32)cc1OC was read as SW480 rerep inactive, HT1080NT lethal inactive, MCF10A rerep inactive, HT1080 IDH1KD tx inactive, KB-3-1 cytotox inactive and KB-V1 cytotox inactive.
